Results reported in PubChem BioAssay (Tox21).
Results filed as inconclusive are left out. Active and inactive are the calls of the source. Unless noted, calls come from the whole dose curve; as a rule, active = well fitted curve in the direction sought with a large enough effect in the repeat runs; inconclusive = weak or mixed curves; inactive = no such curve, though single readings can be large; an effect the other way counts as inactive or inconclusive.

Columns and labels:
[1] = qHTS assay to identify small molecule antagonists of the estrogen related receptor (ERR) signaling pathway from Tox21 library - cell viability counter screen (AID 1224834); note: nearly all actives have a fitted effect of over 30% in size
How it was run: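 ERR reporter cells, 2,000 per well, rested 6 h, then exposed to compound in DMSO for 17.5 hours at 37 C. Viability read as fluorescence after 30 min with CellTiter-Fluor.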

[2] = molecular target: Luciferin 4-monooxygenase (Photinus pyralis) (UniProt P08659); test: qHTS assay to identify small molecule inhibitors of firefly luciferase (AID 1224835); note: series mostly up to about 120 µM; nearly all actives have a fitted effect of over 25% in size
Sequence of Luciferin 4-monooxygenase (Photinus pyralis) (P08659 whole entry, looked up): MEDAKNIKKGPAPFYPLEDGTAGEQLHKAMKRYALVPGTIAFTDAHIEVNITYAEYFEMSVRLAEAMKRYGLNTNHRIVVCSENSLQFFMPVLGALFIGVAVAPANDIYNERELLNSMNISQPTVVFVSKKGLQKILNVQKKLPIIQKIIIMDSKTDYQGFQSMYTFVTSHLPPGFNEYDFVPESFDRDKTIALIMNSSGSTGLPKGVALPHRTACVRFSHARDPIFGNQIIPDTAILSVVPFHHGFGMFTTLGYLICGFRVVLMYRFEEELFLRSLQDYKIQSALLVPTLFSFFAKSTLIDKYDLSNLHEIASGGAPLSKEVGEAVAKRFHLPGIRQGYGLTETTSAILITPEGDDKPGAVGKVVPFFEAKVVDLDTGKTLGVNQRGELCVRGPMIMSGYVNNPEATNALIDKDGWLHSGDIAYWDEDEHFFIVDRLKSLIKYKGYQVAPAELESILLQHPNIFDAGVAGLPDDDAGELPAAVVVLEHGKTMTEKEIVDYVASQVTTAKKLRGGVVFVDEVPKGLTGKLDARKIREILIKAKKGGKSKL
How it was run: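 Quantitative HTS format; KM concentrations of both substrates. Purified P. pyralis FLuc activity quantified from luminescence images.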

[3] = qHTS assay to identify small molecule agonists of the constitutive androstane receptor (CAR) signaling pathway - cell viability counter screen (AID 1224836); note: series mostly up to about 92 µM; nearly all actives have a fitted effect of over 45% in size
How it was run: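 Using CellTiter-Fluor, viability of HepG2 cells harbouring hCAR and CYP2B6-2.2kb was measured following 23 h incubation with a 15-concentration compound series plus PK11195 (0.75 uM final).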

[4] = qHTS assay to identify small molecule antagonists of the constitutive androstane receptor (CAR) signaling pathway - cell viability counter screen (AID 1224837); note: series mostly up to about 92 µM; nearly all actives have a fitted effect of over 45% in size
How it was run: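 HepG2 cells stably carrying hCAR and CYP2B6-2.2kb reporter, stimulated with 50 nM CITCO and compounds at 15 concentrations for 23 h at 37 C. Viability measured by CellTiter-Fluor fluorescence.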

[5] = molecular target: Nuclear receptor subfamily 1 group I member 3 (Homo sapiens) (UniProt Q14994); test: qHTS assay to identify small molecule antagonists of the constitutive androstane receptor (CAR) signaling pathway (AID 1224838); note: nearly all actives have a fitted effect of over 40% in size
Sequence of Nuclear receptor subfamily 1 group I member 3 (Homo sapiens) (Q14994 whole entry, looked up): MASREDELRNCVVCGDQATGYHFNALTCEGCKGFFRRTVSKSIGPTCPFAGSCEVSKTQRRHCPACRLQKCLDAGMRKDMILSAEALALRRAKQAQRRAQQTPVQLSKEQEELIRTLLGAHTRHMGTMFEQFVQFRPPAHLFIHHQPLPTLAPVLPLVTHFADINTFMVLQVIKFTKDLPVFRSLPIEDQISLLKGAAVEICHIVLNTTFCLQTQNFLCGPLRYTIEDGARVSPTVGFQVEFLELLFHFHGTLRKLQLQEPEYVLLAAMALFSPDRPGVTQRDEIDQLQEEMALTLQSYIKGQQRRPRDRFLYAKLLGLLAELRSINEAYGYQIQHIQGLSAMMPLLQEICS
How it was run: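 HepG2 cells stably carrying hCAR and a CYP2B6-2.2kb luciferase reporter, seeded 4 hrs before compound (15 concentrations). Stimulated with 50 nM CITCO for 24 hr at 37 C. ONE-Glo luminescence read after 30 min at room temperature.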

[6] = molecular target: Nuclear receptor subfamily 1 group I member 3 (Homo sapiens) (UniProt Q14994); test: qHTS assay to identify small molecule agonists of the constitutive androstane receptor (CAR) signaling pathway (AID 1224839); note: series mostly up to about 92 µM; nearly all actives have a fitted effect of over 15% in size
How it was run: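 Double-stable HepG2 cells (hCAR, CYP2B6-2.2kb) seeded 4 h before compound addition. Exposure 24 h with 0.75 uM PK11195 final. Luciferase detected by ONE-Glo.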

[7] = qHTS assay to identify small molecule antagonists of the estrogen related receptor signaling pathway with the pleiotropic PPARgamma coactivator (PGC) from Tox21 10K library - cell viability counter screen (AID 1224840; active = well fitted cell-killing curve with a large enough effect in the repeat runs, not every such curve was filed as active; note: nearly all actives have a fitted effect of over 40% in size)
How it was run: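 PGC/ERR cells (2,000/well) plated 6 h, then compound-treated for 17.5 h at 37 C. Viability measured by CellTiter-Fluor fluorescence after 30 min at 37 C, multiplexed with the pathway assay.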

[8] = qHTS assay to identify small molecule antagonists of the estrogen related receptor signaling pathway with the pleiotropic PPARgamma coactivator (PGC) from Tox21 10K library (AID 1224841; call rule not given here; note: series mostly up to about 92 µM; actives are mostly falling curves and most rising ones were filed inactive; nearly all actives have a fitted effect of over 50% in size)
How it was run: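 PGC/ERR cell line, 2,000 cells/well, pre-incubated 6 hours at 37 C, then exposed to compounds for 18 hours at 37 C; luciferase read with One-Glo luminescence after 30 min at room temperature.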

[9] = qHTS assay to identify small molecule agonists of the estrogen related receptor signaling pathway with the pleiotropic PPARgamma coactivator (PGC) from Tox21 10K library (AID 1224842); note: nearly all actives have a fitted effect of over 15% in size
How it was run: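 PGC/ERR reporter cells (NTP line) were seeded 2,000 per well, rested 6 h at 37 C/5% CO2, then pin-dosed with compounds in DMSO for 18 h at 37 C; luciferase read by One-Glo luminescence after 30 min at room temperature.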

[10] = molecular target: Thyrotropin receptor (Homo sapiens) (UniProt P16473); test: qHTS assay to identify small molecule agonists of the thyroid stimulating hormone receptor (TSHR) signaling pathway (AID 1224843; calls by dose curve; note: nearly all actives have a fitted effect of over 45% in size)
Sequence of Thyrotropin receptor (Homo sapiens) (P16473 whole entry, looked up): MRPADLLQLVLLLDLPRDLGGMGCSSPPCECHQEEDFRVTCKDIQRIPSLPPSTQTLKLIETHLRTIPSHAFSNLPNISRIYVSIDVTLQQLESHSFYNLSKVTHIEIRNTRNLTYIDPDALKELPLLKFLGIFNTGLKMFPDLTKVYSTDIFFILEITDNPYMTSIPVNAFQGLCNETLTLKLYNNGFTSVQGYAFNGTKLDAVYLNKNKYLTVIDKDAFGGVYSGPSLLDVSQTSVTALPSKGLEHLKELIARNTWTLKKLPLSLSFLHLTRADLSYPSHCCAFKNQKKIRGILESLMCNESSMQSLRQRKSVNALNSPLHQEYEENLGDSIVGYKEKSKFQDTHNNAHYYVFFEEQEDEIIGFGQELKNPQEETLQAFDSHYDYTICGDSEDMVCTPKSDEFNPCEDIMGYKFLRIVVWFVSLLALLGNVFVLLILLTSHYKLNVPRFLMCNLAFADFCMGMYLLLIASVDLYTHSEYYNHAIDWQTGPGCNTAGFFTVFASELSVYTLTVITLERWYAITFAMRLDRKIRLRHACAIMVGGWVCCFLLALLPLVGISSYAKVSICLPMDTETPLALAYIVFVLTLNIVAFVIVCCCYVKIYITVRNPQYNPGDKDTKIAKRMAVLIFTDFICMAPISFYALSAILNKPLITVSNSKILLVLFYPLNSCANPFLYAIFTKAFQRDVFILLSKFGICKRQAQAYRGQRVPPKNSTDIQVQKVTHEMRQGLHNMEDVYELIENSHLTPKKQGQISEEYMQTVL
How it was run: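 Cell line HEK293 with TSHR; density 800/well. Exposure 30 min RT. Readout HTRF cAMP (cAMP-d2/anti-cAMP-cryptate), 1 h RT before reading.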

[11] = qHTS assay to identify small molecule agonists of the hypoxia (HIF-1) signaling pathway - cell viability counter screen (AID 1224844; calls by dose curve; note: nearly all actives have a fitted effect of over 50% in size)
How it was run: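 HRE-bla ME-180 cells, 2,000/well in 0.5% dialyzed FBS medium, treated 17 h at 37C with compounds. Viability read in the same wells as the bla reporter, by CellTiter-Glo luminescence after 30 min at room temperature.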

[12] = qHTS assay to identify small molecule agonists of H2AX (AID 1224845; active = well fitted activation curve with a large enough effect in the signal ratio in the repeat runs, not every such curve was filed as active; the % refers to the signal ratio)
How it was run: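 Wild-type CHO-K1 cells plated overnight, then exposed 3 hr at 37C to compounds at 15 concentrations (0.76% DMSO). Lysed, then HTRF anti-pH2AX(S139)-cryptate/anti-H2AX-d2 detection after 24 hr at room temperature; emissions 665 and 620 nm.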

[13] = qHTS assay to identify small molecule agonists of the hypoxia (HIF-1) signaling pathway (AID 1224846; active = well fitted activation curve with a large enough effect in the signal ratio in the repeat runs, not every such curve was filed as active; the % refers to the signal ratio)
How it was run: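 HRE-bla ME-180 beta-lactamase reporter cells in medium with 0.5% dialyzed FBS, pre-incubated 5 h then exposed to compounds 17 h at 37C, 5% CO2; reporter induction read with CCF4-AM FRET substrate.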

[14] = qHTS assay to identify small molecule antagonists of the estrogen related receptor (ERR) signaling pathway from Tox21 library (AID 1224848); note: nearly all actives have a fitted effect of over 50% in size
How it was run: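 Screening used an ERR reporter line supplied by NTP, exposed for 18 h at 37 C to library compounds delivered in DMSO. Signal was luciferase luminescence developed with ONE-Glo at room temperature for 30 min.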

[15] = qHTS assay to identify small molecule agonists of the estrogen related receptor (ERR) signaling pathway from Tox21 library (AID 1224849; calls by dose curve; note: nearly all actives have a fitted effect of over 15% in size)
How it was run: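 ERR reporter cells (NTP line) pre-incubated 6 hours at 37 C, then exposed to compounds for 18 hours at 37 C. ONE-Glo luciferase luminescence was read after 30 minutes at room temperature.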

[16] = qHTS RealTime-Glo MT Cell Viability Assay in HepG2 cells - 24 hour (AID 1224867); note: nearly all actives have a fitted effect of over 50% in size
How it was run: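 Cells + NanoLuc/prosubstrate dispensed (600 cells/well) → 5 h at 37 C/5% CO2 → compounds in DMSO transferred → 40 h incubation at 37 C, luminescence read at 0, 8, 16, 24, 32, 40 h.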

[17] = A CellTox Green Cytotoxicity Assay to monitor cytotoxicity in HEK293 cells - 0 hour (AID 1224869); note: nearly all actives have a fitted effect of over 50% in size
How it was run: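 HEK293 cells, 600/well, were preincubated 5 hours and then exposed to compounds at 37 C for up to 40 hours. A cell-impermeant cyanine dye staining dead-cell DNA was read by fluorescence at 0, 8, 16, 24, 32 and 40 h time points.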

[18] = qHTS RealTime-Glo MT Cell Viability Assay in HepG2 cells - 40 hour (AID 1224870); note: nearly all actives have a fitted effect of over 50% in size
How it was run: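 HepG2 cells mixed with RealTime-Glo MT reagents (NanoLuc plus cell-permeant prosubstrate) were seeded at 600 cells/well, incubated 5 h at 37 C/5% CO2, then pinned with compounds in DMSO; nonlytic luminescence tracked viability during 40 h treatment.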

[19] = qHTS assay to identify small molecule agonists of H2AX - cell viability counter screen (AID 1224847; calls by dose curve; note: top concentration of the series differs between compounds; nearly all actives have a fitted effect of over 30% in size)
How it was run: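 Quantitative HTS viability measurement: CHO-K1 wild-type cells in serum (10% FBS) medium, short 3 hr drug exposure at 37C with 0.76% DMSO, CellTiter-Glo luminescent detection.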

[20] = qHTS RealTime-Glo MT Cell Viability Assay in HEK293 cells - 32 hour (AID 1224868)
How it was run: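 Tox21 10K qHTS, HEK293, 600 cells/well, RealTime-Glo reagent co-dispensed with cells; 5 h preincubation, compound by pintool, 37 C, luminescence at 0–40 h.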
% is set by controls: 0 for no effect and ±100 for the full control effect.

O=S(=O)(O)c1cccc2c(S(=O)(=O)O)cccc12
inactive: Potency [1] | Potency [2] | outcome [3] | outcome [4] | Potency [5] | Potency [6] | outcome [7] | Potency [8] | Potency [9] | Potency [10] | Potency [11] | Potency [12] | outcome [13] | Potency [14] | outcome [15] | outcome [16] | outcome [17] | Potency [18]

C[N+]1(CC2COC(c3ccccc3)(c3ccccc3)O2)CCCCC1 (centres undefined)
inactive: viability change, negative = cytotoxic [1] 7.36% [at 19 µM] | activity change, negative = inhibition [2] -3.43% [at 23.6 µM] | viability change, negative = cytotoxic [3] 1.16% [at 19 µM] | activity change, negative = cytotoxicity [4] 4.57% [at 19 µM] | activity, negative = inhibition [5] -9.35% [at 19 µM] | activation [6] -2.79% [at 19 µM] | viability change, negative = cytotoxic [7] -2.82% [at 19 µM] | activation [9] 0.389% [at 19 µM] | activity change, negative = cytotoxicity [11] 0.991% [at 15.8 µM] | activation [13] 0.207% [at 15.8 µM] | activity change, negative = cytotoxicity [19] -1.84% [at 31.6 µM] | activity, negative = inhibition [14] 4.63% [at 19 µM] | activity change, positive = activation [15] 2.6% [at 19 µM] | activity change, negative = cytotoxic [20] -5.88% [at 15.8 µM] | cytotoxicity [17] -9.06% [at 15.8 µM]

CC(C#N)(CCC(=O)O)N=NC(C)(C#N)CCC(=O)O (centres undefined)
inactive: Potency [1] | Potency [2] | outcome [3] | outcome [4] | Potency [5] | Potency [6] | outcome [7] | Potency [8] | Potency [9] | Potency [10] | Potency [11] | Potency [12] | outcome [13] | outcome [19] | Potency [14] | outcome [15] | outcome [16] | Potency [20] | outcome [17] | Potency [18]

CC(=O)Oc1cccc(C)c1
inactive: Potency [1] | Potency [2] | outcome [3] | outcome [4] | Potency [5] | Potency [6] | outcome [7] | Potency [8] | Potency [9] | Potency [10] | Potency [11] | Potency [12] | outcome [13] | Potency [14] | outcome [15] | outcome [16] | Potency [20] | outcome [17] | Potency [18]

CC(=O)C1CCCCC1=O (centres undefined)
inactive: Potency [1] | Potency [2] | outcome [3] | outcome [4] | Potency [5] | Potency [6] | outcome [7] | Potency [10] | Potency [11] | Potency [12] | outcome [13] | outcome [19] | outcome [16] | Potency [20] | outcome [17] | Potency [18]

CC1=C(C/C=C(\C)CCC[C@H](C)CCC[C@H](C)CCCC(C)C)C(=O)c2ccccc2C1=O
inactive: Potency [1] | Potency [2] | outcome [3] | outcome [4] | Potency [5] | Potency [6] | outcome [7] | Potency [8] | Potency [9] | Potency [10] | Potency [11] | Potency [12] | outcome [13] | outcome [19] | Potency [14] | outcome [15] | outcome [16] | outcome [17]

CC[C@H]1OC(=O)[C@H](C)[C@@H](O[C@H]2C[C@@](C)(OC)[C@@H](O)[C@H](C)O2)[C@H](C)[C@@H](O[C@@H]2O[C@H](C)C[C@H](N(C)C)[C@H]2O)[C@](C)(OC)C[C@@H](C)C(=O)[C@H](C)[C@@H](O)[C@]1(C)O
inactive: Potency [1] | Potency [2] | outcome [3] | outcome [4] | Potency [5] | Potency [6] | outcome [7] | Potency [9] | Potency [11] | Potency [12] | outcome [13] | outcome [19] | Potency [14] | outcome [15] | outcome [16] | Potency [20] | outcome [17] | Potency [18]
